Assay results taken from ChEMBL document CHEMBL4513216, “Probing the Open Global Health Chemical Diversity Library for Multistage-Active Starting Points for Next-Generation Antimalarials” (ACS Infect Dis, 2020).
Screen size: about 69,000 compounds; about 8,600 (12%) showed an effect of 50% or more. Many of the other results were omitted from the sample, so strong results are more common in it than they were.

System: Plasmodium berghei
Assay: Screen against P. berghei liver stage (PbLuc), transformed with Luciferase, at 10uM
Format: functional, HepG2
Conditions: tested at 10 uM

| SMILES | INHIBITION |
| --- | --- |
| Cc1n[nH]c(C)c1CCCN(C)Cc1c[nH]nc1-c1ccc(F)cc1 | 40.2% |
| c1ccc(Cn2cncn2)c(CNCC2CNc3ccnn3C2)c1 (centres undefined) | 36.4% |
| COc1cccc(C(O)CN2CCN(C(=O)CCC(C)C)CC2)c1 (centres undefined) | 55.4% |
| Cc1c[nH]nc1C1CCCN(C(=O)c2c(C)noc2C)C1 (centres undefined) | 23.4% |
| Cc1ncsc1CCN(C)C(=O)CN1CCCCCC1=O | 30.8% |
| C[C@@H]1CN(C2(C(=O)N3CCOCC3)Cc3ccccc3C2)C[C@H](C)O1 | 21% |
| NC(=O)C1(CCCc2ccccn2)CCCN(Cc2ccncc2)C1 (centres undefined) | 54.5% |
| CCc1[nH]c2ccc(CNC(=O)c3cnc(N)nc3C)cc2c1C | 36.5% |
| CCc1ccsc1C(=O)N1CCN(CC(N)=O)CC1 | -53.5% |
| COc1ccc(C(=O)Nc2cccc(SC)c2)c(OC)n1 | -138% |
| CC(=O)N1CCc2nc(N(C)C)nc(NCCc3ccccc3)c2CC1 | 79.7% |
| COCCN1CCN(Cc2csc(-c3cnn(C)c3)n2)CC1 | 7.75% |
| O=C(Cc1ccc(F)c(Br)c1)N1CCN(CCO)CC1 | 66.7% |
| CCN(CC(=O)Nc1cc(Cl)ccc1C)C(=O)c1cnccn1 | -25.9% |
| O=C1NC2(Cc3ccccc31)CN(CC1CCOCC1)C2 | 35% |
| Cc1noc(CN2CCCC(Cn3nc(C)nc3C)C2)n1 (centres undefined) | 27.8% |
| OC1(CN2CCCC2)CCCN(c2ncnc3[nH]cnc23)C1 (centres undefined) | 13.9% |
| CS(=O)(=O)NC[C@]1(O)CCN(C(=O)Cc2cccs2)C[C@H]1O | -8.12% |
| CC(=O)N1CCC(c2ccnc(Nc3cncnc3)n2)CC1 | -2.11% |
| N#Cc1ccc(CNC(=O)NC2CCN(CC(F)F)CC2)cc1 | 26.1% |
| CC(C)N1CCC(c2cc(C(F)(F)F)n3ccnc3n2)CC1 | 15.9% |
| O=C(c1ccc(Cn2cc(Br)cn2)cc1)N1CCCC1 | 53.5% |

| SMILES | INHIBITION |
| --- | --- |
| Cc1ccc(CN2CCc3ncnc(OC(C)C)c3CC2)s1 | -34.6% |
| Cc1cnc(C(=O)N2CCCN(c3nc(C)cs3)CC2)cn1 | -5.25% |
| Cc1nnc(N2C[C@H](OCCCn3cccn3)[C@H]3OCCC[C@H]32)s1 | 43.9% |
| Cc1noc(CCNC(=O)NCC(=O)NCc2ccccc2)n1 | -176% |
| Cc1ccc(CNCC2CCCN2c2cccnn2)s1 (centres undefined) | -19.9% |
| COC(=O)c1cnc(C(=O)N(c2ccc(OC)c(F)c2)C(C)C)cn1 | -54.5% |
| Cc1occc(=O)c1OCc1noc(C(=O)NCC2CC2)n1 | 33.5% |
| c1cn(CCNc2nc(NC3CC3)nc3c2CCNCC3)nn1 | 53.6% |
| O=C(Cn1ncc2c(c1=O)CCCC2)Nc1cccc2[nH]ccc12 | 30.2% |
| CC1(C)CN(C(=O)CC2CCS(=O)(=O)CC2)C[C@]1(C)O | 34.4% |
| O=C(N1CCCO1)[C@@]12CCO[C@@H]1CCN(Cc1cccnc1)C2 | 17.4% |
| CC(C)=CCN1C(=O)[C@@H]2CC[C@H]1CN(c1ncccc1F)C2 | 12.7% |
| CC(=O)c1ccc(CN2CC(Oc3ccccc3C)C2)cc1 | 52% |
| CN1C[C@H](O)[C@]2(CCN(Cc3ccc(F)c(F)c3)C2)S1(=O)=O | 54% |
| Cc1ccc(NC2(C(=O)NCCCN)CCCC2)cc1 | 53.2% |
| Cc1nc(CNC(=O)NC2CCN(c3ncccc3Cl)C2)no1 (centres undefined) | 25.4% |
| CC(C)c1nc(CN(C)C(=O)c2ccc3c(c2)OCO3)cs1 | -40.4% |
| O=C(C1CCS(=O)(=O)C1)N1CCN(c2cnccn2)CC1 (centres undefined) | 16.7% |
| CCc1noc(CN(CC(=O)N2CCCCC2)c2cccc(C)c2)n1 | 18% |
| CCOCCN1CCN(c2ccc(C#N)cn2)CC1CC (centres undefined) | 2.91% |
| O=C(CN1CCCCC1Cn1cccn1)NC1CCN(C2CC2)CC1 (centres undefined) | 26.8% |
| Cc1nc(COCc2cnc3n2CCN(C)C3C)cs1 (centres undefined) | 52.3% |

| SMILES | INHIBITION |
| --- | --- |
| Cc1cc(C)n(CC2CCCN2C(=O)c2ccc3ccccc3n2)n1 (centres undefined) | 21% |
| Cc1[nH]c2ccccc2c1-c1ccnc(NC[C@H](O)CO)n1 | 27.8% |
| c1ccc(-c2nnc(CN3CCCC3Cn3cncn3)o2)cc1 (centres undefined) | -41.6% |
| Cc1cc(CN2CC[C@H]3OCC[C@@]3(C(=O)N3CCOCC3)C2)no1 | 14.6% |
| Cc1ccc(CNCC2Cn3nnc(-c4cccc(F)c4)c3CO2)o1 (centres undefined) | 18.2% |
| Cc1cnn(CC2CCN(CC(O)COc3ccccc3)CC2)c1 (centres undefined) | 14.5% |
| CNc1cccc(C2CCCN(C(=O)Cc3ccccc3)C2)n1 (centres undefined) | 81.2% |
| Cc1ccc2c(c1)OC(C)CN2C(=O)CCc1cscn1 (centres undefined) | 9.04% |
| CCc1nnc2n1CCN(C(C(=O)N(CC)CC)c1ccccc1)C2 (centres undefined) | 19.4% |
| O=C(NCC1CCCO1)c1nc2c(s1)CCCN2c1ncccn1 (centres undefined) | -4.32% |
| CCc1ccc(C(=O)N2CCCC(CNS(C)(=O)=O)C2)o1 (centres undefined) | -26.6% |
| CCn1cc(CN(C)S(=O)(=O)c2cnn(C)c2)cn1 | 7.66% |
| Cc1cnn(CC2CCCN2C(=O)c2ccc(-n3cccn3)nc2)c1 (centres undefined) | 16.2% |
| Cc1ccccc1CN(CCN(C)C)Cc1ccccc1C(=O)O | 2.18% |
| Nc1ccc(C(=O)N2CCC(Oc3cccc(C(F)(F)F)c3)CC2)cn1 | 29.8% |
| Cc1nc(CN2C[C@@H]3CN(C(=O)C4CC4)C[C@@H]3C2=O)cs1 | 42.6% |
| CSCCN1CCC(NC(=O)c2cccc(C3CCCNC3)c2)CC1 (centres undefined) | 50.8% |
| CO[C@@H]1CCN(Cc2nccn2C)[C@H]1Cc1cccnc1 | 32.2% |
| O=C([C@@H]1C[C@@H]2CCN(Cc3ccoc3)C[C@H]2O1)N1CCCC1 | 26.7% |
| Cc1cnn(C2CCCN(C(=O)c3cn(-c4ccccc4)nc3C)C2)c1 (centres undefined) | -42.3% |
| Cn1ncc(N2CCOC(CCNC(=O)NC(C)(C)C)C2)cc1=O (centres undefined) | 71.2% |
| COCCNC(=O)C(C)N1CCN(C)CC1 (centres undefined) | 4.41% |

| SMILES | INHIBITION |
| --- | --- |
| O=C(Cc1ccccc1F)NCCN1CCOCC1 | 68.4% |
| Cc1noc(C)c1C(=O)NCC(c1cccc(F)c1)N(C)C (centres undefined) | -20.19% |
| CN1CCC2(CCN(Cc3nccs3)CC2)C1=O | 7.15% |
| Cc1cccc(CO[C@@H]2CO[C@@]3(CCN(S(=O)(=O)N(C)C)C3)C2)n1 | 63.5% |
| COc1ccccc1CN1C[C@@H](F)[C@@H](OCc2nc3ncccc3[nH]2)C1 | 50.7% |
| CN(Cc1ccccc1CN1CCCC1)c1ncnc2[nH]ccc12 | -42.1% |
| Cn1nccc1C(=O)N1CCC(c2ncc(Cl)cc2S(C)(=O)=O)CC1 | 30.4% |
| CCCc1nnc(NC(=O)Cc2c(C)nc(C)[nH]c2=O)s1 | 16.585% |
| COCCN1C[C@@H](c2ccccc2)[C@@]2(CCN(CC(=O)N(C)C)C2=O)C1 | -4.82% |
| COc1ccccc1OCc1cc(C(=O)N2C[C@@H](C)O[C@@H](C)C2)n[nH]1 | -16% |
| CNC(=O)c1cn2cc(-c3ccc(F)cc3)n(CC=C(C)C)c(=O)c2n1 | 69.3% |
| CNC(=O)[C@@H]1C[C@@H](NC(=O)Cc2cccs2)CN1C1CCOCC1 | 23.5% |
| CN1CCC(c2n[nH]c(=O)n2-c2cccc(Cl)c2)CC1 | 14.1% |
| COCCn1ccnc1C1CCCN(c2ncnc3c(C)csc23)C1 (centres undefined) | -0.529% |
| Cc1c(C(=O)NCCC(C)C)nnn1-c1cccc2c1CCN(C)C2 | 36.3% |
| Cc1cccc(CN2CCO[C@H]3[C@H](Oc4ccccn4)CC[C@@H]32)n1 | -49.6% |
| CC(C)(C(=O)NCC(=O)N1CCCC1)c1ccccc1F | -36.4% |
| CC(OCC1CC1)C(=O)Nc1cccc(C(=O)Nc2ccncc2)c1 (centres undefined) | 82.4% |
| CC(C)c1nn(C)cc1CNCc1ccnc(N(C)C)c1 | 23.7% |
| N#CCCNC(=O)CN1CC(n2cccn2)C1 | 53% |
| CCNC(=O)[C@@H]1C[C@H](N)CN1C(=O)c1cccc(CCC(C)(C)O)c1 | 17.5% |
| O=C(c1c[nH]cn1)N1CCCn2c(CN3CCCCC3)nnc2C1 | -56.3% |

| SMILES | INHIBITION |
| --- | --- |
| O=C(c1cnccn1)N1C[C@@H]2CCN(c3cnccn3)C[C@@H]2C1 | 35.8% |
| CCOCCOC(C)C(=O)Nc1ccnn1-c1ccccc1C (centres undefined) | 39.7% |
| N#Cc1ccc(CN2C(=O)c3ccccc3CS2(=O)=O)c(F)c1 | 15.2% |
| Cc1noc(C)c1C(=O)N1CCC2(CCc3ccccc3C(=O)N2)C1 (centres undefined) | 9.925% |
| Cc1cc(-c2cnc(N3CCNC(=O)C3)nc2-c2ccoc2C)on1 | 14.7% |
| c1cnn(CC2CCCN2c2ncnc3c2CCC3)c1 (centres undefined) | 59.7% |
| O=C(CCn1cccn1)NCCOc1ncc(Cl)cc1Cl | 53.3% |
| O=C(c1cocn1)N1C[C@@H]2CN(Cc3ccco3)CCO[C@@H]2C1 | 63% |
| COc1ccc(CC2(CO)CCN(c3cc(N)ncn3)CC2)cc1 | 26.8% |
| O=C(COCc1ccccc1)N1CCCC1c1noc(C2CC2)n1 (centres undefined) | 7.27% |
| Cc1nc2sc(C(=O)N3CCNC(=O)C3)c(C)c2c(=O)[nH]1 | -4.35% |
| O=C(Cc1ccccn1)N1CCN2C[C@H](Oc3cccc(F)c3)C[C@H]2C1 | 33% |
| O=C(NC1CCCN(c2ccccc2Cl)C1)c1nc(=O)[nH][nH]1 (centres undefined) | -6.05% |
| Cn1ncnc1NCc1ccc(F)cc1 | -42.8% |
| Cn1c(=O)n(C)c2nc(Cl)c(CC(=O)c3ccccc3)n2c1=O | -6.47% |
| Cc1ccc(CN2C[C@@H]3C[C@H](C(=O)Nc4cccnc4)[C@H](C2)O3)cc1 | 64.9% |
| Cc1sc(-n2cnnn2)c(C(=O)NC(C)C)c1C | 21.2% |
| COCC(=O)N1C[C@@H](C)[C@](O)(C(C)C)C1 | 46.4% |
| Cc1noc(CN(C)Cc2ccc3c(c2)OCO3)n1 | 19.2% |
| CN(C)c1ncccc1CNC(=O)NCC(c1cccs1)N(C)C (centres undefined) | 23.2% |
| CC(C)C(=O)N1CCCC([C@@H]2C[C@H](C(F)F)n3ncnc3N2)C1 (some centres undefined) | 5.295% |
